Results: the supplement of paper PMC7156485
± gives the standard deviation of the averaged measurements.

Tests used:
Conditions in all cases: concentration: 10 µM; 24 h
[1] = tested on: HCC1569; test: cell number relative to DMSO (% of DMSO); higher = more cells (less growth inhibition / toxicity)
Procedure, shortened: (§1)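 For HCC1569 and TDF cells, compounds at 10 µM were applied for 24 h at 37 °C in triplicate in 384-well plates. Cells were fixed in 3.7% formaldehyde, stained for H1.0 and with DAPI, and imaged at ×10 over six fields per well. The endpoint, H1.0 nuclear intensity or cell number, is shown as percent of the plate control using the median of replicates. Positional effects were smoothed for HCC1569 only.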

[2] = tested on: TDF; test: as above
Procedure, shortened: as §1

[3] = tested on: TDF; test: H1.0 immunofluorescence intensity relative to DMSO (% of DMSO); higher = stronger H1.0 induction, active = 120 or more
Procedure, shortened: as §1

[4] = tested on: HCC1569; test: H1.0 immunofluorescence intensity relative to DMSO (% of DMSO); higher = stronger H1.0 induction, active = 140 or more
Procedure, shortened: as §1
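Throughout, for H1.0 immunofluorescence intensity relative to DMSO: TDF is a line of transformed human dermal fibroblasts of mesenchymal origin.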
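Throughout, for cell number relative to DMSO: TDF denotes transformed human dermal fibroblasts of mesenchymal origin.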

With `NS(=O)(=O)c1ccc(S(=O)(=O)Nc2cccc3c(Cl)c[nH]c23)cc1` [N~1~-(3-chloro-1H-indol-7-yl)-1,4-benzenedisulfonamide] the cell number [1] was 95.3, the cell number [2] was 103 and the H1.0 immunofluorescence intensity [3] was 96.2 (inactive). For the same molecule, the H1.0 immunofluorescence intensity [4] was 107 (inactive).

`Cc1cnc(NC(=O)C2=C([O-])c3ccccc3S(=O)(=O)N2C)s1.[Na+]` [Meloxicam sodium] was tested, and the cell number [1] was 102, the cell number [2] was 115 and the H1.0 immunofluorescence intensity [3] was 91.1 (inactive). For the same molecule, the H1.0 immunofluorescence intensity [4] was 97.1 (inactive).

In the case of `COc1ccc2c(c1OC)N=C(NC(=O)c1cccnc1)N1CCN=C21`, the cell number [1] is reported as 99.8, the cell number [2] is reported as 93.2 and the H1.0 immunofluorescence intensity [3] is reported as 94.1 (inactive). The H1.0 immunofluorescence intensity [4] was 101 (inactive).

In the case of `CCc1cc(CCC2(C3CCCC3)CC(O)=C(Cc3nc4nc(C)cc(C)n4n3)C(=O)O2)cc(CC)n1` (configuration not stated), the cell number [1] is reported as 97.3, the cell number [2] is reported as 106 and the H1.0 immunofluorescence intensity [3] is reported as 87.6 (inactive). For the same molecule, the H1.0 immunofluorescence intensity [4] was 104 (inactive).

`CCCCCCCCCCCCCCCC(=O)C(F)(F)F` was tested, and the cell number [1] was 103, the cell number [2] was 108 and the H1.0 immunofluorescence intensity [3] was 93.3 (inactive). For the same molecule, the H1.0 immunofluorescence intensity [4] was 94.4 (inactive).

`Cn1nnc2c(C(N)=O)ncn2c1=O` [Temozolomide] was tested, and the cell number [1] was 105, the cell number [2] was 91.4 and the H1.0 immunofluorescence intensity [3] was 105 (inactive). The H1.0 immunofluorescence intensity [4] was 101 (inactive).

With `CCCCCCCCCCCCCCCC(O)C(N)CO` (racemic) [DL-Dihydrosphingosine] the cell number [1] was 103, the cell number [2] was 101 and the H1.0 immunofluorescence intensity [3] was 96.2 (inactive). The H1.0 immunofluorescence intensity [4] was 100 (inactive).

`OCc1ccc(-c2nn(Cc3ccccc3)c3ccccc23)o1` was tested, and the cell number [1] was 102, the cell number [2] was 106 and the H1.0 immunofluorescence intensity [3] was 98.9 (inactive). The H1.0 immunofluorescence intensity [4] was 106 (inactive).

With `CN(C)CCCOc1nn(Cc2ccccc2)c2ccccc12` [Benzydamine] the cell number [1] was 100, the cell number [2] was 83.7 and the H1.0 immunofluorescence intensity [3] was 104 (inactive). For the same molecule, the H1.0 immunofluorescence intensity [4] was 103 (inactive).

With `O=C(O)C1CCCNC1C(=O)O` (mixture of isomers) the cell number [1] was 108, the cell number [2] was 110 and the H1.0 immunofluorescence intensity [3] was 96.4 (inactive). For the same molecule, the H1.0 immunofluorescence intensity [4] was 96.7 (inactive).

For `CS(=O)c1ccc(-c2nc(-c3ccc(F)cc3)c(-c3ccncc3)[nH]2)cc1.Cl` (configuration not stated), the cell number [1] was 88.9, the cell number [2] was 99.5 and the H1.0 immunofluorescence intensity [3] was 94.5 (inactive). The H1.0 immunofluorescence intensity [4] was 117 (inactive).

For `CCCCCC(=O)C=CC=CCCCCCCCC(=O)O` [13-Ketooctadecadienoioc acid], the cell number [1] was 99.9, the cell number [2] was 97.6 and the H1.0 immunofluorescence intensity [3] was 95.9 (inactive). The H1.0 immunofluorescence intensity [4] was 103 (inactive).

With `Cl.NNc1nncc2ccccc12` [Hydralazine hydrochloride] the cell number [1] was 101, the cell number [2] was 107 and the H1.0 immunofluorescence intensity [3] was 93.2 (inactive). For the same molecule, the H1.0 immunofluorescence intensity [4] was 92 (inactive).

`O=c1[nH]c(=O)n(C2CC(O)C(CO)O2)cc1I` (configuration not stated) [Idoxuridine] was tested, and the cell number [1] was 103, the cell number [2] was 100 and the H1.0 immunofluorescence intensity [3] was 92.2 (inactive). For the same molecule, the H1.0 immunofluorescence intensity [4] was 121 (inactive).

`Cn1sc(=O)n(Cc2ccccc2)c1=O` [GSK-3b Inhibitor I] was tested, and the cell number [1] was 98.9, the cell number [2] was 102 and the H1.0 immunofluorescence intensity [3] was 98.3 (inactive). For the same molecule, the H1.0 immunofluorescence intensity [4] was 134 (inactive).

In the case of `CNCCC=C1c2ccccc2CCc2ccccc21.Cl` [Nortriptyline hydrochloride], the cell number [1] is reported as 88.9, the cell number [2] is reported as 93.9 and the H1.0 immunofluorescence intensity [3] is reported as 109 (inactive). For the same molecule, the H1.0 immunofluorescence intensity [4] was 117 (inactive).

In the case of `CCOC(=O)C1=CC(OC(CC)CC)C(NC(C)=O)C(N)C1` (configuration not stated) [Oseltamivir], the cell number [1] is reported as 104, the cell number [2] is reported as 100 and the H1.0 immunofluorescence intensity [3] is reported as 94 (inactive). For the same molecule, the H1.0 immunofluorescence intensity [4] was 99.4 (inactive).

For `CC1(C)NC(=O)N(c2ccc([N+](=O)[O-])c(C(F)(F)F)c2)C1=O` [Nilutamide], the cell number [1] was 101, the cell number [2] was 91 and the H1.0 immunofluorescence intensity [3] was 98.9 (inactive). The H1.0 immunofluorescence intensity [4] was 100 (inactive).

`COc1ccc(C2CC(=O)c3c(O)cc(O)cc3O2)cc1O` (configuration not stated) [Hesperitine] was tested, and the cell number [1] was 98.4, the cell number [2] was 101 and the H1.0 immunofluorescence intensity [3] was 98.1 (inactive). For the same molecule, the H1.0 immunofluorescence intensity [4] was 92.8 (inactive).

In the case of `CC(C)NCC(O)c1ccc2ccccc2c1.Cl` (configuration not stated) [Pronethalol.HCl], the cell number [1] is reported as 101, the cell number [2] is reported as 107 and the H1.0 immunofluorescence intensity [3] is reported as 86.6 (inactive). For the same molecule, the H1.0 immunofluorescence intensity [4] was 102 (inactive).

In the case of `COc1ccc(CC(N)C(=O)NC2C(CO)OC(n3cnc4c(N(C)C)ncnc43)C2O)cc1` (configuration not stated) [Puromycin], the cell number [1] is reported as 24.1 ± 7.4, the cell number [2] is reported as 99.2 ± 15 and the H1.0 immunofluorescence intensity [3] is reported as 94 (inactive). For the same molecule, the H1.0 immunofluorescence intensity [4] was 90.9 (inactive).

For `COc1cc(C2Oc3cc(C4Oc5cc(O)cc(O)c5C(=O)C4O)ccc3OC2CO)ccc1O` (configuration not stated) [Silymarin], the cell number [1] was 102, the cell number [2] was 93.6 and the H1.0 immunofluorescence intensity [3] was 95.5 (inactive). For the same molecule, the H1.0 immunofluorescence intensity [4] was 88.3 (inactive).

`CN(C)c1ccccc1CN1CCCN(Cc2ccccc2N(C)C)C1c1ccncc1` was tested, and the cell number [1] was 83.9, the cell number [2] was 65.2 and the H1.0 immunofluorescence intensity [3] was 109 (inactive). The H1.0 immunofluorescence intensity [4] was 137 (inactive).
